Screening results: PubChem, several laboratories
An excerpt weighted towards active compounds, which were near 1.5% of everything screened.
HDAC3 inhib: human HDAC3 inhibition. inhibition, % at 8.3 µM. 320,000 tested, 0.15% active. recombinant HDAC3, fluorogenic peptide/trypsin coupled, fluorescence; in the data active means inhibition above about 26%, passing the limit was not always enough; inconclusive means no clear call, values can overlap the other calls
Target sequence (O15379 whole entry, looked up): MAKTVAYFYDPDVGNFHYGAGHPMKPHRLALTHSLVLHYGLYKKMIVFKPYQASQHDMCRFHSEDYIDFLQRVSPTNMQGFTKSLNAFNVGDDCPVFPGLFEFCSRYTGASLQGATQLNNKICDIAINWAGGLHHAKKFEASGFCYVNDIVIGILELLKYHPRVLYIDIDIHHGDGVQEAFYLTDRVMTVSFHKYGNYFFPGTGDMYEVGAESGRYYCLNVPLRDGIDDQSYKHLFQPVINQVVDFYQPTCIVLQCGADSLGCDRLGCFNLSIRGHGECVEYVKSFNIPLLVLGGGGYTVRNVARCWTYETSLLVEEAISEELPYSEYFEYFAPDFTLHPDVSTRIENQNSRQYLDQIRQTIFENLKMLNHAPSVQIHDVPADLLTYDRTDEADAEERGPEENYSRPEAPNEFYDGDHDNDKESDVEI
GASC-1 inh: blocks human GASC-1 demethylase activity; Q9H3R0; GST-JMJD2C(1-420) H3K9me3 demethylation, DELFIA europium; inhibition, % at 2.35 µM; 330,000 tested, 0.069% active; AID 2099;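 active means more than half of a compound's replicate wells show inhibition beyond 50%, single wells judged on their own value; inconclusive means some, but no more than half, of replicates pass 50% inhibition; inactive means no replicate passes 50% inhibition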;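 further: signal counts dimethyl H3K9 product captured on neutravidin plate; 0% = median of DMSO wells and 100% = 0.3 times that DMSO median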
NALP3 yeast inh: blocks the NALP3 inflammasome reconstituted in yeast; Yeast reconstituted NLRP3/ASC/caspase-1, beta-gal luminescence, 24 h; inhibition, % at 10 µM; 330,000 tested, 0.39% active; AID 2825;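 active means inhibition of 50% or more; inactive means inhibition below 50%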;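 further: plate controls were induced DMSO wells for no effect and uninduced yeast grown without galactose for full effect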
Efflux pump mplx: blocks antifungal efflux pumps in multiplex yeast assay | S. cerevisiae Candida pump triplex, Nile Red efflux | inhibition, % at 10 µM | 330,000 tested, 0.44% active | AID 485275;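 active means plate passing quality check with inhibition over a set limit, or well fluorescence over plate mean plus 4 SD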;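 further: Nile Red retained in pooled yeast measured as flow cytometry median fluorescence; 0% = buffer negative control and 100% = Enniatin B positive control; higher means more Nile Red kept so more efflux inhibition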
PolyA inhibitor: blocks polyadenylation in yeast reporter cells; S. cerevisiae SKY197-pL101 polyadenylation reporter, beta-gal luminescence; efflux-impaired pdr1/pdr3 knockout yeast; score 100 = 6 SD above DMSO; activity score, % at 12 µM; 300,000 tested, 0.02% active;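 active means lowest replicate activity score at least 50, where 100 means six control SD above control mean; inconclusive means lowest score under 50 but half or more replicates reach 50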;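 further: yeast exposed to compound for 9 h at 30 °C; higher score means more reporter readthrough which indicates perturbed polyadenylation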
NALP1 yeast inh: blocks the NALP1 inflammasome reconstituted in yeast; inhibition, % at 10 µM; S. cerevisiae NALP1/ASC/caspase-1 growth, X-gal OD620, 72 h; 280,000 tested, 0.61% active; AID 2071; in the data active means inhibition mostly above about 24%, no sharp cut-off; inactive means mostly below about 32%
Cmpd fluor yeast: counter-screen for efflux pump inhibitors: compound fluorescence. shares compounds with Efflux pump mplx. S. cerevisiae AD/pABC3, flow cytometry. fluorescence ratio to DMSO, % at 10 µM. 1,700 tested, 4% active;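 active means fluorescence ratio to DMSO above its plate's cutoff, the plate mean ratio plus 5 SD, cut at about 210% in these data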;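 further: unstained yeast with no Nile Red so the signal is compound autofluorescence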
Mdr1 pump inh: blocks the Candida albicans Mdr1 efflux pump in yeast. shares compounds with Efflux pump mplx. S. cerevisiae AD/CaMDR1, Nile Red efflux, flow cytometry. inhibition, % at 10 µM. 1,700 tested, 1% active. AID 588518; in the data active means inhibition above about 26%;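 further: 0% = DMSO vehicle and 100% = reference inhibitor; higher means more Nile Red retained so more efflux inhibition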
CaCdr2 efflux inh: Candida Cdr2 efflux pump inhibition; shares compounds with Efflux pump mplx; S. cerevisiae AD/CaCDR2, Nile Red retention, flow cytometry; Nile Red retention ratio vs DMSO, % at 10 µM; 1,700 tested, 4% active; in the data active means Nile Red retention ratio vs DMSO above about 190%;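 further: higher ratio means more blocking of Cdr2 efflux of the dye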
CaCdr1 efflux inh: blocks the Candida albicans Cdr1 efflux pump in yeast | shares compounds with Efflux pump mplx | S. cerevisiae AD/CaCDR1, Nile Red efflux, flow cytometry | inhibition, % at 10 µM | 1,700 tested, 1% active;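 active means inhibition above the screen-wide mean plus twice its standard deviation, cut at about 32% in these data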
* hit, by the source's call; u = inconclusive; x = no result given; + = active, no number.

SMILES | HDAC3 inhib | GASC-1 inh | NALP3 yeast inh | Efflux pump mplx | PolyA inhibitor | NALP1 yeast inh | Cmpd fluor yeast | Mdr1 pump inh | CaCdr2 efflux inh | CaCdr1 efflux inh
COc1ccc(Nc2nnc(Cc3ccc(Cl)cc3)c(=O)[nH]2)c(OC)c1 | 12 | 2 | 7 | 0 | -2 | 5 | x | x | x | x
CCOc1ccc(C(=O)N(Cc2ccccc2)c2cccc(C)c2)cc1OC | 4 | -1 | 12 | 0 | -14 | 8 | x | x | x | x
C=C(C)CSc1nnc(CCCCCNC(=O)OC(C)(C)C)o1 | 0 | -26 | 10 | 1.0* | -13 | x | 106 | 0 | 98 | 0
COc1ccc(N(CC(=O)Nc2cccc([N+](=O)[O-])c2C)S(C)(=O)=O)cc1OC | 0 | 4 | -3 | 8.9* | 11 | 24 | 98 | 0 | 103 | 0
COc1cccc(CCN2CCC(CNS(=O)(=O)c3cc(-c4cc(C)no4)ccc3C)CC2)c1 | 4 | 1 | 7 | 0 | 13 | 14 | x | x | x | x
O=C(Oc1c(-c2ccccc2)c(=O)n2c3c(cccc13)CC2)c1ccc(F)cc1 | -5 | -13 | -8 | 0.6* | -4 | -2 | 99 | 0 | 97 | 0
COc1ccccc1NC(=O)CNc1ccc(F)c(Cl)c1 | 1 | -19 | 17 | 14* | 8 | 16 | 113 | 0 | 114 | 0
O=C(COC(=O)c1ccccc1NCCO)NCCC1=CCCCC1 | -9 | -9 | 2 | 0 | 1 | x | x | x | x | x
COc1cc(/C=C2\SC(=S)N(NC(=O)c3ccncc3)C2=O)ccc1O | x | -1 | 12 | 0 | 92* | -19 | x | x | x | x
N#C/C(=C/c1ccncc1)c1nc2ccccc2s1 | 2 | -2 | 15 | 0 | -8 | -7 | 103 | 0 | 102 | 0
COc1ccc(-c2cc(C(=O)NCCN3CCOCC3)c3ccccc3n2)c(OC)c1 | -8 | -6 | 4 | 0 | -7 | 23 | 86 | -1 | 99 | 0
Cc1ccc(NS(=O)(=O)c2cc(NC(=O)c3ccc4c(c3)NC(=O)CS4)ccc2C)c(C)c1 | 2 | 5 | 1 | 0 | 7 | 4 | x | x | x | x
O=C1C2C3C=CC(C4CC34)C2C(=O)N1Cc1ccccc1 (centres undefined) | 0 | 2 | 14 | 0.9* | 12 | 11 | 91 | 0 | 94 | 0
COc1ccc(-c2cc(C(=O)Nc3ccc(C)c(N)c3)c3ccccc3n2)cc1 | 1 | -6 | 16 | 0.5* | 23 | 8 | 107 | 0 | 103 | 0
O=S(=O)(c1ccc(SCc2ccc(Cl)cc2)nc1)N1CCCC1 | -1 | -1 | 30 | 0 | x | x | x | x | x | x
COc1ccc2cc(C#N)c(N3CCN(Cc4nnnn4CCC(C)C)CC3)nc2c1 | -1 | 2 | 9 | 0.7* | 0 | 30 | 118 | 0 | 116 | 0
Cc1cc(O)c(Sc2ncn[nH]2)cc1NS(=O)(=O)c1ccc(Cl)cc1 | 6 | -3 | 17 | 0 | x | x | 103 | 0 | 96 | 0
CCc1ccc(-c2csc(NC(=O)COC(=O)CCc3nc4ccccc4s3)n2)cc1 | -7 | -2 | 8 | 0 | 3 | 30 | x | x | x | x
Cc1nc(SCc2ccc([N+](=O)[O-])cc2)n[nH]1 | -1 | 4 | 9 | 0 | -3 | 0 | x | x | x | x
COc1ccc(-c2[nH]c(-c3ccc4c(c3)OCO4)nc2-c2ccccc2)cc1 | -19 | 6 | -15 | 0.3* | -4 | 12 | 105 | 0 | 114 | 0
CCCc1[nH]n(-c2ccc([N+](=O)[O-])cc2)c(=O)c1C=NCCc1ccc(OC)c(OC)c1 | -2 | -2 | -9 | 0.8* | -8 | 10 | 111 | 0 | 104 | 0
CCC1(c2ccccc2)NC(=O)N(CC(=O)Nc2ccccc2N2CCCC2)C1=O (centres undefined) | 4 | -16 | -2 | 0 | 14 | x | x | x | x | x
O=C(Nc1cccc2ccccc12)c1cn(-c2ccccc2)nc1-c1cccs1 | -3 | 4 | 15 | 9.0* | -8 | 1 | 104 | 0 | 103 | 0
CC(=O)Nc1ccc(S(=O)(=O)NCC2CCC(C(=O)N3CC(C)CC(C)C3)CC2)cc1 (centres undefined) | -2 | 6 | 11 | 0 | -14 | -1 | x | x | x | x
O=C(c1ccc(-c2ccccc2)cc1)C1CCCN(Cc2ccncc2)C1 (centres undefined) | 9 | -6 | 48 | 0 | -1 | 21 | x | x | x | x
SMILES | HDAC3 inhib | GASC-1 inh | NALP3 yeast inh | Efflux pump mplx | PolyA inhibitor | NALP1 yeast inh | Cmpd fluor yeast | Mdr1 pump inh | CaCdr2 efflux inh | CaCdr1 efflux inh
CC(C)CN1C(=O)C(=O)N(CC(=O)c2ccc3c(c2)CCCC3)C1=O | 1 | x | 6 | 0 | x | x | x | x | x | x
O=C(C1CCCCC1)N1CCCC(c2nc(-c3ccc(F)cc3)no2)C1 (centres undefined) | 4 | 13 | -9 | 8.2* | -7 | 6 | 104 | 0 | 112 | 0
Oc1ccc2ccccc2c1/C=N/c1nc2c(s1)CCCC2 | -5 | 8 | 13 | 0 | -1 | -10 | x | x | x | x
C=CCOc1ccc(/C(O)=C2\C(=O)C(=O)N(CCOC)C2c2cccnc2)cc1 (centres undefined) | -3 | 27 | 7 | 0 | -1 | x | x | x | x | x
C[C@H](NC(=O)c1ccc(C(C)(C)C)cc1)C(=O)N1CCN(C/C=C/c2ccccc2)CC1 | 13 | 8 | 37 | 0.9* | x | x | 92 | 0 | 94 | 0
COc1cc(/C=C(\C#N)C(=O)Nc2cccc3ncccc23)cc(OC)c1OC | -6 | 22 | -1 | 3.4* | -15 | 34 | 98 | 0 | 118 | 0
Cc1ccc2[nH]c(C)c(/C=C/c3cc[n+](C)cc3)c2c1 | 17 | -3 | 13 | 20* | 1 | 0 | + | 16 | 317* | 15
O=C(Oc1c(-c2ccccc2)c(=O)n2c3c(cccc13)CC2)c1ccccc1 | 10 | 9 | -25 | 0 | -10 | 7 | 161 | 0 | 91 | 3
OC1CCN(Cc2cn(Cc3ccccc3)nc2-c2cc3ccccc3o2)CC1 | -5 | -16 | -6 | 0 | 3 | 12 | x | x | x | x
Cc1ccc(C(=O)OCC(=O)NCC2COc3ccccc3O2)cc1 (centres undefined) | -1 | 9 | 23 | 0.9* | x | x | 119 | 1 | 114 | 0
Cc1ccc(-c2nnc(N)s2)cc1 | 1 | 0 | 17 | 5.5* | -2 | 8 | 113 | 1 | 105 | 0
CCOC(=O)c1ccc(-c2cc(C)no2)[nH]1 | 0 | 4 | -20 | 6.5* | 1 | 19 | 106 | 0 | 107 | 0
